The text below walks through data of PubChem BioAssay.

Active and inactive are the calls of the source.

Test [1] is described as follows: optical density shifts of acrAB sulA E. coli – strain DRC41, OD650, 48 h, E. coli filamentation inducer project, primary screen (AID 1152).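 Also: E. coli MC1000 strain DRC41 lacking acrAB efflux pump and sulA.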 Conditions: higher = more signal, called active from +8 up or from −8 down.
A short description of test [2]: probe aLefty1 binding on compound microarray – biochemical, small-molecule microarray, 635/667 nm fluorescence, primary screen (AID 1153).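 Also: score merges spot fluorescence with signal-to-noise ratio from the scanned slide images.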 The conditions noted are these: higher = more signal.
The nature of test [3]: plasmodial surface anion channel blockers, osmotic lysis – cell-based, P. falciparum Indochina, OD700, 1 h, primary screen (AID 1154). Conditions: P. falciparum Indochina infected RBC osmotic lysis, higher = more signal, called active from +8 up or from −8 down.
Test [4] can be described thus: plasmodial surface anion channel blockers, osmotic lysis – cell-based, P. falciparum Indochina, OD700, 2 h, primary screen (AID 1155).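 Also: lysis reports solute entry through the parasite surface anion channel PSAC.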 Conditions: P. falciparum Indochina infected erythrocytes, higher = more signal, called active from +8 up or from −8 down.
Test [5] can be described thus: changes in parasitized red cell lysis, either direction – P. falciparum Indochina, OD700, 3 h, PSAC antagonist project, primary screen (AID 1156). The conditions noted are these: P. falciparum-infected erythrocytes, osmotic lysis, higher = more signal, called active from +8 up or from −8 down.
The nature of test [6]: plasmodial surface anion channel blockers, osmotic lysis – cell-based, P. falciparum Indochina, OD700, 18 h, primary screen (AID 1157). Conditions: P. falciparum Indochina infected erythrocytes, osmotic lysis OD700, 18 h; higher = more signal, called active from +8 up or from −8 down.
Test [7] is described as follows: S6 kinase pathway phospho-S6 level changes – cell-based, A549, cytoblot, luminescence, serum-stimulated, primary screen (AID 1158).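 Also: serum-stimulated A549 lung adenocarcinoma cells; signal is phosphorylated S6 detected by cytoblot immunostaining with HRP secondary.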 The conditions noted are these: 5 h, higher = more signal.
Test [8] has as its target NADPH oxidase 2 (Homo sapiens) (UniProt P04839). Description: compounds shifting NOX2 Amplex Red fluorescence – cell-based, HEK293-NOX2, PMA-stimulated, NOX inhibitor project, primary screen (AID 1159). Also: test concentration not given here. Conditions: 45 min, higher = more signal, called active from +8 up or from −8 down.
Test [9] concerns the target NADPH oxidase 4 (Homo sapiens) (UniProt Q9NPH5). Nature of the test: compounds shifting NOX4 Amplex Red fluorescence – cell-based, HEK293-NOX4, tetracycline-induced, NOX inhibitor project, primary screen (AID 1160). Conditions: HEK293-NOX4, Amplex Red H2O2 fluorescence, 45 min; higher = more signal, called active from +8 up or from −8 down.
In test [10] the target is NADPH oxidase 5 (Homo sapiens) (UniProt Q96PH1). Description: compounds shifting NOX5 Amplex Red fluorescence – cell-based, HEK293-NOX5, NOX inhibitor project, primary screen (AID 1161). The conditions noted are these: HEK293-NOX5, ionomycin, 45 min, higher = more signal.
Chain of NADPH oxidase 5 (Homo sapiens) (Q96PH1 whole entry, looked up): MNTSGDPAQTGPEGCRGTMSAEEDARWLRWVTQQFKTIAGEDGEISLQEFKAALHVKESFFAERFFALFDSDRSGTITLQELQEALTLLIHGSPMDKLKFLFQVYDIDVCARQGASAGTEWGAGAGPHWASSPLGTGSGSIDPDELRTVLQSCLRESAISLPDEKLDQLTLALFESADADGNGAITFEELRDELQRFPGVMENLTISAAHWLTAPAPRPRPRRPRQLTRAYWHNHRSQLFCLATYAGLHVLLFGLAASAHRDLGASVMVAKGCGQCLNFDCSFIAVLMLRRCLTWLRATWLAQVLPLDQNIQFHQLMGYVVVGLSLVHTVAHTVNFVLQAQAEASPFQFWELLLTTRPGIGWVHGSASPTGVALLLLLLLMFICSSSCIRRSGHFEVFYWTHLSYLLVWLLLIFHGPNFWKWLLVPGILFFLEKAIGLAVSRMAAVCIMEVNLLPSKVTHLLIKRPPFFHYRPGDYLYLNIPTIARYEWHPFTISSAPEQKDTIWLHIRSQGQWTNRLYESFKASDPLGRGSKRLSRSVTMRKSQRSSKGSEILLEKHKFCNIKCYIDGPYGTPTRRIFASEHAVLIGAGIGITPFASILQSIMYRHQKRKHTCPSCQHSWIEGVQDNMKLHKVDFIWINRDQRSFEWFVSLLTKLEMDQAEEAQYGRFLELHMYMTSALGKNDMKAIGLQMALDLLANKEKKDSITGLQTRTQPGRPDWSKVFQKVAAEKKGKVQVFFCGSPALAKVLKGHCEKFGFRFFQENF
Test [11] is described as follows: compound effects on lung adenocarcinoma cell viability – A549, calcein-AM fluorescence, 48 h, basal, profiling panel (AID 1162). Also: test concentration not given here. Conditions: higher = more signal.
Test [12] is described as follows: compound effects on differentiated 3T3-L1 adipocyte viability – cell-based, 3T3-L1 adipocytes, calcein-AM fluorescence, 48 h, basal, profiling panel (AID 1163). Also: test concentration not given here. The conditions noted are these: 3T3-L1 adipocytes viability, higher = more signal.
Test [13] in a line: compound effects on hepatocellular carcinoma cell viability – HepG2, calcein-AM fluorescence, 48 h, basal, profiling panel (AID 1164). Also: test concentration not given here. Conditions: higher = more signal.
Test [14] can be described thus: compound effects on multiple myeloma cell viability – MM1S, calcein-AM fluorescence, 48 h, basal, profiling panel (AID 1165). Also: test concentration not given here. The conditions noted are these: higher = more signal.
The nature of test [15]: calcein-AM signal in unstimulated myeloma cells – cell-based, calcein-AM fluorescence, 48 h, PK04 Diversity Set, profiling panel (AID 1166).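 Also: cells grown under basal conditions without added stimulus; test concentration not given here.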 The conditions noted are these: RPMI8226 myeloma viability, higher = more signal.
Test [16] in a line: JC-1 mitochondrial signal, unstimulated HepG2 cells – cell-based, JC-1 fluorescence, 24 h, 100 nL compound, profiling panel (AID 1167). Also: test concentration not given here. Conditions: HepG2 mitochondrial potential, higher = more signal.
Test [17] can be described thus: JC-1 mitochondrial signal, unstimulated adipocytes – cell-based, JC-1 fluorescence, 3T3-L1 adipocytes, 24 h, 100 nL compound, profiling panel (AID 1168). Also: test concentration not given here. The conditions noted are these: JC-1 mitochondrial fluorescence, higher = more signal, called active from +8 up or from −8 down.
Test [18] in a line: JC-1 mitochondrial signal, unstimulated myeloma cells – cell-based, JC-1 fluorescence, RPMI8226, 24 h, 100 nL compound, profiling panel (AID 1169). Also: test concentration not given here. Conditions: JC-1 mitochondrial potential fluorescence, higher = more signal.
Test [19] is described as follows: JC-1 mitochondrial signal, unstimulated MM1S myeloma – cell-based, JC-1 fluorescence, 24 h, 100 nL compound, profiling panel (AID 1170). Also: test concentration not given here. The conditions noted are these: MM1S mitochondrial potential, higher = more signal.
Test [20] can be described thus: resazurin metabolic signal in A549 cells – cell-based, resazurin fluorescence, 24 h, PK04 Diversity Set, profiling panel (AID 1171). Also: test concentration not given here. Conditions: A549 viability, higher = more signal, called active from +8 up or from −8 down.

Chain of NADPH oxidase 2 (Homo sapiens) (P04839 whole entry, looked up): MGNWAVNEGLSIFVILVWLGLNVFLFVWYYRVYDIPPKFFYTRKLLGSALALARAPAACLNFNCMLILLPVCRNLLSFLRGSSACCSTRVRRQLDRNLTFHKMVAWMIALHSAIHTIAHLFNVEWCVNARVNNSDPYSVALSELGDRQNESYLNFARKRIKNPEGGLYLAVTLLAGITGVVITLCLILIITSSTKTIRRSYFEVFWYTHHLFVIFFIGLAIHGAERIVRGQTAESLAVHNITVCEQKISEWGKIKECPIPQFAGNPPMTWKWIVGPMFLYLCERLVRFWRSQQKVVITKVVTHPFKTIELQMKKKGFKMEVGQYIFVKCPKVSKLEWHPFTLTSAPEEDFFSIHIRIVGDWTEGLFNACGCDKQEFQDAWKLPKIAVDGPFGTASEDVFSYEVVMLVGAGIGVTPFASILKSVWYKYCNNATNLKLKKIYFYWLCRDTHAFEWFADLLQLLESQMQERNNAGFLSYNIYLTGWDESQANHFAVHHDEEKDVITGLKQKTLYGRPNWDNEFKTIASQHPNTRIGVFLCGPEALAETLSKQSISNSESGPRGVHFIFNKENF
Chain of NADPH oxidase 4 (Homo sapiens) (Q9NPH5 whole entry, looked up): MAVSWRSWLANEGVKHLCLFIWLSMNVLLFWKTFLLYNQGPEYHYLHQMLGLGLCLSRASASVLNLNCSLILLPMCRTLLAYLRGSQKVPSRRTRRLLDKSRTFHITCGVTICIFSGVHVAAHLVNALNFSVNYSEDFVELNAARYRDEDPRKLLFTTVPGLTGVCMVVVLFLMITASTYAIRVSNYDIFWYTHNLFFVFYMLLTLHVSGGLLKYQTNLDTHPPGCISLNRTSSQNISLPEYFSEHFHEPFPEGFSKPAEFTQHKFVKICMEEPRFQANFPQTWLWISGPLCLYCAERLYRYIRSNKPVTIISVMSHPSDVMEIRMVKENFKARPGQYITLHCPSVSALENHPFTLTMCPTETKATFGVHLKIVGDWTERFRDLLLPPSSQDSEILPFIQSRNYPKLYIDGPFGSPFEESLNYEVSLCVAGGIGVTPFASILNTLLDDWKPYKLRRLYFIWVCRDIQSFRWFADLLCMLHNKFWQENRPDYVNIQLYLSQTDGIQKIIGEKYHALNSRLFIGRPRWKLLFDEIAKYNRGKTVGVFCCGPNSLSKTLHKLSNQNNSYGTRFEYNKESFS

With `COc1c(C)cc(-c2cc3c(c(Cc4ccccc4)n2)[Si](C(C)C)(C(C)C)OC3)cc1C`, the z-score was -1.01 (inactive) in test [1]; 0.613 (inactive) in test [3]; -0.172 (inactive) in test [4]; 0.249 (inactive) in [5]; 0.189 (inactive) in test [6]; -0.671 in [7]. In addition, the z-score in [8] was -0.233 (inactive); in test [9], 0.243 (inactive); in [10], 0.152; in [11] it was -0.983; in test [12], -1.44; in [13] it was 0.269. Besides, the z-score in [14] is -0.418; in test [15], -0.0095; in [16], -1; in [17], -0.737 (inactive); in test [18], 0.0185; in [19] it was -0.00287. Moreover, the z-score in test [20] is -0.124 (inactive). Besides, the composite z-score in test [2] stood at 0.0004.
With `COCC(=C=CC[C@H](O)c1cccc(OCCO)c1)C[C@H](O)c1ccccn1`, the z-score in test [1] is 0.941 (inactive); in test [3] it was 8.86 (active); in test [4] it was 1.16 (inactive); in [5] it was 1.49 (inactive); in test [6], 0.674 (inactive); in test [7], 0.789. The z-score is -0.142 (inactive) in test [8]; 0.154 (inactive) in test [9]; -0.772 in [10]; 1.39 in test [11]; 0.101 in test [12]; 1.25 in test [13]. Also, the z-score was 0.0467 in test [14]; 0.461 in test [15]; 0.843 in test [16]; 1.49 (inactive) in test [17]; 0.237 in test [18]; -0.664 in test [19]. Moreover, the z-score in [20] is 1.22 (inactive). The molecule further came in with a composite z-score in [2] of -0.198.
In the case of `CCOC(=CC(=O)OC)CC(O)c1cccc(Cl)c1` (stereo not given), the z-score in test [1] was 1.04 (inactive); in test [3], 4.33 (inactive); in [4] it was 0.101 (inactive); in [5], 0.898 (inactive); in [6], -1.72 (inactive); in test [7], 0.979. Besides, the z-score is 0.112 (inactive) in [8]; -0.513 (inactive) in test [9]; -0.131 in test [10]; 0.738 in [11]; 0.342 in test [12]; -0.0117 in test [13]. In addition, the z-score in test [14] was 0.221; in test [15], -1.15; in test [16] it was 0.363; in test [17], 0.0253 (inactive); in test [18], -0.0603; in [19], -0.69. The z-score in test [20] was 0.0735 (inactive). The same molecule registered a composite z-score in test [2] of -0.494.
With `C=CCOC(=O)[C@H]1[C@@H]2C(=O)O[C@@H](c3ccccc3)[C@@H](c3ccccc3)N2[C@@H](c2ccc(OCCOC(=O)[C@H]3C[C@H]4C(=O)N[C@@H](Cc5ccccc5)C(=O)N4[C@H]3c3ccc(O)cc3)cc2)[C@]12C(=O)Nc1ccc(I)cc12`, the z-score in test [1] is -0.783 (inactive); in test [3] it was 4.04 (inactive); in test [4], 2.09 (inactive); in [5], 0.28 (inactive); in test [6], 1.06 (inactive); in [7] it was -0.481. The z-score in [8] is 2.07 (inactive); in test [9], 1.18 (inactive); in [10] it was 2.35; in test [11], -0.7; in test [12], 0.664; in [13] it was 1.16. The z-score in test [14] was 0.0161; in test [15], -0.321; in test [16], 0.408; in test [17] it was -0.118 (inactive); in test [18] it was -0.59; in [19], -1.04. Also, the z-score in [20] was -0.0968 (inactive). This molecule also had a composite z-score in [2] of -0.0162.
